Measured values published in PubChem BioAssay AID1203 (The Scripps Research Institute Molecular Screening Center, 2008).
In all, about 200,000 compounds went through this assay and about 80 (0.04%) were called active.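 The calls were made as follows: active = activation above the mean across all tested compounds plus 3 SD, cutoff set per campaign (cut at about 5.5% in these data); inactive = the rest.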 The list comes from a sample in which actives are over-represented; it also holds similar structures and randomly drawn compounds.

assay: Hsp70 promoter-driven reporter induction – cell-based, HeLa, Hsp70 promoter luciferase, luminescence, 10 µM, primary screen (AID 1203); conditions: at 10 µM, stronger effect = higher value, scaled: vehicle 0, proteasome-inhibitor control 100%;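 also: 100% = MG132 at 30 µM as the positive control and 0% = DMSO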

activation, inactive:
Cc1ccc(-n2c(SCC(=O)N3c4ccccc4Sc4ccccc43)nnc2-c2ccncc2)cc1 -0.33%
COc1ccc(NC(=S)Nc2ccccc2Cl)cn1 -0.12%
CC(C)c1ccc(C2C(C#N)=C(N)Oc3c2oc(CO)cc3=O)cc1 (configuration not stated) -0.2%
Cc1ccc(NC(=O)OCc2cncs2)cc1 0.06%
O=C(CSc1nncs1)NC1CCCc2ccccc21 (configuration not stated) -0.09%
COc1ccc(S(=O)(=O)N(C)CC(=O)N2CCCC2)cc1Cl -0.1%
CCc1ccc(NC(=O)C(C)OC(=O)/C=C/c2cccc([N+](=O)[O-])c2)cc1 (configuration not stated) -0.25%
NC(=O)c1ccc(NC(=O)COC(=O)c2c3c(nc4ccccc24)/C(=C\c2ccc4c(c2)OCO4)CCC3)cc1 -0.43%
COc1cccc(CNC(=O)CCC2CCCN(C(=O)c3ccoc3C)C2)c1 (configuration not stated) -0.21%
Cc1cc(C)n2nc(SCC(=O)NC(=O)NCc3ccco3)nc2n1 -0.06%
CC(C)CC(=O)NC(=S)Nc1ccc(F)cc1F -0.43%
O=C(Cc1cc(=O)[nH][nH]1)N/N=C/c1ccccc1[N+](=O)[O-] -0.41%
O=S(=O)(ON(c1ccccc1)S(=O)(=O)c1ccccc1)c1ccccc1 -0.24%
O=C(COC(=O)c1cc([N+](=O)[O-])ccc1NCc1ccccc1)NC1CCCCC1 -0.39%
CC[C@H]1OC(=O)[C@H](C)[C@@H](O[C@H]2C[C@@](C)(OC)[C@@H](O)[C@H](C)O2)[C@H](C)[C@@H](O[C@@H]2O[C@H](C)C[C@H](N(C)C)[C@H]2O)[C@](C)(O)C[C@@H](C)[C@@H]2N[C@@H](COCCOC)O[C@H]([C@H]2C)[C@]1(C)O -0.19%
CC(OC(=O)c1ccccc1N1C(=O)C2C3CCC(C3)C2C1=O)C(=O)c1ccccc1 (configuration not stated) -0.1%
OCCC1CN(Cc2ccc3nsnc3c2)CCN1C1CCCCC1 (configuration not stated) -0.14%
CC(=O)c1ccc(NC(=S)N(Cc2ccccc2)C(C)C2CC2)cc1 (configuration not stated) -0.19%
CCOC(=O)c1cnc2c(c(C)nn2CC)c1Cl -0.38%
O=C1NC2(CCCCCC2)C(=O)N1CCS(=O)(=O)Oc1ccccc1 -0.27%
CC(=O)c1c(C)[nH]c(C(=O)OCC(=O)NCCC(C)C)c1C -0.33%
COc1ccc(Cn2c(=O)cc(C)[nH]c2=S)cc1 0.13%
